Experimental data published in the supplement of paper PMC6411743.
± gives the standard deviation of the averaged measurements. Of roughly 5,400 targets only a part is listed; those with the largest changes were picked by preference.

Compound: Nc1nc2c(ncn2[C@@H]2O[C@H](COP(=O)(O)OP(=O)(O)OP(=O)(O)O)[C@@H](O)[C@H]2O)c(=O)[nH]1 [guanosine triphosphate]
Assay: NP40-soluble protein abundance relative to vehicle (solubility fold change) (ratio); higher = more soluble protein in presence of GTP
Experimental: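 Solubility proteome profiling in Jurkat crude lysate. Lysate was treated with Mg-GTP (0.1-10 mM) for 10 min at room temperature and 3 min at 37 °C, then solubilised with 0.8% NP40 and benzonase, followed by ultracentrifugation. Proteins were quantified by TMT10 LC-MS/MS; the value is the NP40-soluble abundance relative to the NP40-processed vehicle, from 3 independent experiments.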

Sequence of UniProt Q9NVP1 (Q9NVP1 whole entry): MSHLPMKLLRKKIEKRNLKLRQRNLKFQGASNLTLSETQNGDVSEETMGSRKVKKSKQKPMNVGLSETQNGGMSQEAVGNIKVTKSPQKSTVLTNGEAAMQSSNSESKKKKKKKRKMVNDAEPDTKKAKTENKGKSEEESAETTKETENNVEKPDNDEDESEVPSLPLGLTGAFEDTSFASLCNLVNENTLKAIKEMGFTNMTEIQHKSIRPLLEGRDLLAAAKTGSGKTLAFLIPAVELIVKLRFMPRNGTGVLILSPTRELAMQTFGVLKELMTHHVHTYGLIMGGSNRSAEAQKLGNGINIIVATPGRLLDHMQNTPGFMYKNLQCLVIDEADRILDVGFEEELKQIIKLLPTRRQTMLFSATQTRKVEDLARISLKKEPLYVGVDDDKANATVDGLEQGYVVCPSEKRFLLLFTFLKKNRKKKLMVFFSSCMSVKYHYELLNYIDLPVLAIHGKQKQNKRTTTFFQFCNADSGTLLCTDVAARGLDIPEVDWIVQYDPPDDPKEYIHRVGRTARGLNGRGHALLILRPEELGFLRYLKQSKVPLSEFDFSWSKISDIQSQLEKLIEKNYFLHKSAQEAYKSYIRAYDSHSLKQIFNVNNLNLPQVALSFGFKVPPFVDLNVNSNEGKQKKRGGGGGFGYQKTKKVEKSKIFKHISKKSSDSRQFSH
Sequence of UniProt Q9BX67 (Q9BX67 whole entry): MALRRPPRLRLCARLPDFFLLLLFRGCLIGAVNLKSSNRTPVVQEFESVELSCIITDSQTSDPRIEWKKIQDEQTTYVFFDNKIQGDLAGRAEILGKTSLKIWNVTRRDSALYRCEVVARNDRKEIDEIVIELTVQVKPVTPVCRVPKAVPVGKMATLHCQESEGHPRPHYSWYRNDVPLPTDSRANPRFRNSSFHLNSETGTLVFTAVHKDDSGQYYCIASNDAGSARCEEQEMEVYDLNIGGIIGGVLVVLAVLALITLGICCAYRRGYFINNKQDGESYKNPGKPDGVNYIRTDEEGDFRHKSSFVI
Sequence of UniProt Q9HC52 (Q9HC52 whole entry): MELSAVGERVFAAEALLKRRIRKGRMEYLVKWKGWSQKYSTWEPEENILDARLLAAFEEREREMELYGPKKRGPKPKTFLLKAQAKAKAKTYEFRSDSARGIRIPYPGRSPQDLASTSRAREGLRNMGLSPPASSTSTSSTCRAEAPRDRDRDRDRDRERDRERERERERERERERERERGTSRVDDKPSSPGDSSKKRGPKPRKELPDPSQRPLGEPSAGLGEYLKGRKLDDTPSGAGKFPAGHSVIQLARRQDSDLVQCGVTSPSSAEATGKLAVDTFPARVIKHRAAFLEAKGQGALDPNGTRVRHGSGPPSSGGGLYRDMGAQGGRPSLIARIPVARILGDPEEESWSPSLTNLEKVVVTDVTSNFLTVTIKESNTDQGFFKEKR
Sequence of UniProt Q9Y2U8 (Q9Y2U8 whole entry): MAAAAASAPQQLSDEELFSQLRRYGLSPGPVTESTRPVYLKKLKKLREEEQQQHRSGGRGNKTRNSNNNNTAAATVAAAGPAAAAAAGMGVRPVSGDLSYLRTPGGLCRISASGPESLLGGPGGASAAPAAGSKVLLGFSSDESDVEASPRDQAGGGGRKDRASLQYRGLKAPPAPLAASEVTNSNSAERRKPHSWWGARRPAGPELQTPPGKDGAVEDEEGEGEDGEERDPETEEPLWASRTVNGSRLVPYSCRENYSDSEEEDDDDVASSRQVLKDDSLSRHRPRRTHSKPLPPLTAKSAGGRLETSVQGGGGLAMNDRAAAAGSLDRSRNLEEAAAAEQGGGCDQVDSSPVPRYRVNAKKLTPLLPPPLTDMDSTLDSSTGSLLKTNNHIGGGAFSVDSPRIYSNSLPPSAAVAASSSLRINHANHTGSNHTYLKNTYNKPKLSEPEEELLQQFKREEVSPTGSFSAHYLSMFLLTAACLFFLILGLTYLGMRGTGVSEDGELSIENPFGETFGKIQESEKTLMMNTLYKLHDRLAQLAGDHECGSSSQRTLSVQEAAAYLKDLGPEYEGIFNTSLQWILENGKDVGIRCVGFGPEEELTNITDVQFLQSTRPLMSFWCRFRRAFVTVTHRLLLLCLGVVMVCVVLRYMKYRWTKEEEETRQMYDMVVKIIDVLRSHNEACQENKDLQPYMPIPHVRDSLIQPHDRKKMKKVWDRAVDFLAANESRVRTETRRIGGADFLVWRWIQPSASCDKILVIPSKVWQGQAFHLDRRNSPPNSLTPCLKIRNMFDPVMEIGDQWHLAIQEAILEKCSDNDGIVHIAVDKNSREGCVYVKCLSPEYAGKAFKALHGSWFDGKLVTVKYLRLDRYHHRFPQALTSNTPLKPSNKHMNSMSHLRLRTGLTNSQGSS

Target | NP40-soluble protein abundance (concentration: 0.1mM) | NP40-soluble protein abundance (concentration: 0.5mM) | NP40-soluble protein abundance (concentration: 1mM) | NP40-soluble protein abundance (concentration: 2mM) | NP40-soluble protein abundance (concentration: 4mM) | NP40-soluble protein abundance (concentration: 6mM) | NP40-soluble protein abundance (concentration: 8mM) | NP40-soluble protein abundance (concentration: 10mM)
DDX18 (UniProt Q9NVP1) | 1.084 ± 0.0038 | 1.11 ± 0.024 | 1.08 ± 0.021 | 1.2 ± 0.071 | 1.42 ± 0.057 | 1.55 ± 0.061 | 1.69 ± 0.043 | 1.94 ± 0.066
UniProt Q9UKZ1 | 1.52 ± 0.81 | 1.19 ± 0.11 | 1.4 ± 0.41 | 2.81 ± 2.7 | 1.26 ± 0.14 | 1.24 ± 0.11 | 1.29 ± 0.15 | 1.36 ± 0.051
LEMD3 (UniProt Q9Y2U8) | 0.989 ± 0.049 | 1 ± 0.038 | 1.01 ± 0.037 | 1.01 ± 0.048 | 0.999 ± 0.036 | 0.985 ± 0.033 | 1.01 ± 0.049 | 0.985 ± 0.027
UniProt Q9BX67 | 1.04 ± 0.013 | 0.954 ± 0.065 | 0.965 ± 0.026 | 0.913 ± 0.066 | 0.905 ± 0.046 | 0.88 ± 0.086 | 0.953 ± 0.035 | 0.897 ± 0.06
CBX8 (UniProt Q9HC52) | 1.01 ± 0.04 | 1.04 ± 0.048 | 1.13 ± 0.013 | 1.24 ± 0.14 | 1.42 ± 0.15 | 1.61 ± 0.15 | 1.74 ± 0.17 | 1.86 ± 0.23
